The source of these data is PubChem BioAssay (NCATS).

Unmarked numbers belong to inactive results. Inconclusive results are not listed. The source made the active and inactive calls. Unless noted, calls come from the whole dose curve; as a rule, active = well fitted curve in the direction sought with a large enough effect; inconclusive = small, poorly fitted or top-dose-only effect, or another doubt; inactive = no such curve, though single readings can be large; an effect the other way counts as inactive or inconclusive. Some results are limits rather than exact numbers.

Experiment [1] deals with Lysosomal acid glucosylceramidase (Homo sapiens) (UniProt P04062). As to the kind of experiment: Glucocerebrosidase-p2 (AID 348; in the data active = potency below about 10 µM; note: potency is the fitted concentration of half-maximal effect). As to conditions: purified GBA, blue fluorogenic substrate, 40 min. The method, boiled down:
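Normal human glucocerebrosidase (0.2 nM) with blue fluorogenic substrate (80 uM final) in citrate/phosphate pH 5.9 with 10mM sodium taurocholate, 0.01% tween-20; 40 min RT, NaOH/glycine stop; fluorescence Ex 365/Em 440; AC50 from a titration from 0.6 nM upwards.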

The nature of experiment [2]: AP1 Signaling Pathway (AID 357; active = well fitted curve in either direction with a large enough effect, not every such curve was filed as active;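 note: ME-180 reporter cells stimulated with EGF at its EC50 level; % is set by controls: 0 for no effect and ±100 for the full control effect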). As to conditions: ME-180 AP-1-bla reporter, EGF-induced, beta-lactamase ratio, 5 h; at 7.69 µM (top of the series) unless noted. An outline of the steps: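 Modulation of EGF-driven AP-1 transcription was assessed with a beta-lactamase reporter in ME-180 cells. Compound and EC50 EGF were co-incubated 5 hours at 37 °C before 2.5-hour CCF4 loading at room temperature and dual-emission reading.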

The target of experiment [3] is Cytochrome P450 1A2 (Homo sapiens) (UniProt P05177). As to the kind of experiment: p450-cyp1a2 (AID 410; calls by dose curve; note: potency is the fitted concentration of half-maximal effect). To be noted: recombinant CYP1A2, luciferin-ME demethylation, luminescence; series mostly up to 57 µM. The method, boiled down:
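20nM CYP1A2, 100uM Luciferin-ME (=Km), 100mM KPO4; cpd 10 min RT; +NADPH regen, 60 min RT; stop/detect 20 min; luminescence. Normalized to furafylline 57 uM = full inhibition.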

Experiment [4] is described as follows: NFAT Signaling Pathway (AID 444; active = well fitted curve in either direction with a large enough effect, not every such curve was filed as active;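 note: carbachol stimulus at about its EC50 of 1 µM final; % is set by controls: 0 for no effect and ±100 for the full control effect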). To be noted: Jurkat NFAT-bla M1, carbachol, beta-lactamase ratio, 5 h; at 7.69 µM (top of the series) unless noted. The method, boiled down:
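Jurkat cells with NFAT-driven β-lactamase reporter and co-expressed M1 receptor, stimulated with carbachol (final 1 uM, ~EC50), compound titration, 5 h at 37 °C. CCF4 loaded 1 h at RT; 460/530 nm ratio gave %activity and AC50.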

A short description of experiment [5]: Stat Signaling Pathway (AID 446; active = well fitted curve in either direction with a large enough effect, not every such curve was filed as active;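 note: ME-180 cervical cancer cells given 40 pM IL-6 alongside compound; SIE-controlled beta-lactamase reporter measured as 460/530 nm FRET emission ratio; % is set by controls: 0 for no effect and ±100 for the full control effect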). To be noted: ME-180 (cervical carcinoma) SIE beta-lactamase reporter, IL-6 stimulated, 5 h; at 7.69 µM (top of the series) unless noted. An outline of the steps: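 Emission at 460 and 530 nm (excitation 405 nm) reports SIE-controlled beta-lactamase in ME-180 cells. Cells received compound with 40 pM IL-6 for 5 hrs at 37 C; data scaled between 300 pM IL-6 and 125 nM JAK-inhibitor controls.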

For experiment [6], the target named is Glucocorticoid receptor (Homo sapiens) (UniProt P04150). As to the kind of experiment: GR-GFP Redistribution (AID 450;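 active = compounds whose dose series gives a full or clear partial fitted curve of increased nuclear translocation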; note: potency is the fitted concentration of half-maximal effect). As to conditions: U2OS GR-GFP nuclear translocation, laser cytometry, 2 h.
Experiment [7] shares this target. Kind of experiment: GR-EFC Redistribution (AID 451; calls by dose curve; note: potency is the fitted concentration of half-maximal effect). To be noted: CHO-K1 GR-EFC translocation, beta-gal luminescence, 2 h. The method, boiled down:
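CHO-K1 cells expressing nuclear EA and GR-ED fragments of b-gal; compounds titrated up to 46 uM final, 2 h at 37 C. GR nuclear translocation read as complemented b-gal luminescence after 1 h RT detection.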

The target in experiment [8] is Mitogen-activated protein kinase 10 (Mus musculus) (UniProt Q61831). As to the kind of experiment: JNK3 AlphaScreen Assay (AID 530; active = well fitted curve in either direction with a large enough effect, not every such curve was filed as active;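 note: kinase came from lysate of stimulated human HepG2 cells; signal reports phosphorylation of biotinylated GST-cJun 1-79 at Ser73 with 10 µM ATP; % is set by controls: 0 for no effect and ±100 for the full control effect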). As to conditions: JNK3 lysate, c-Jun phosphorylation; series mostly up to 57.1 µM. An outline of the steps:
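HepG2 lysate (IL-1b/TNFa pre-activated) + biotin-GST-cJun 1-79 + anti-pSer73 cJun; cpd titration, 15 min RT; ATP 10 uM start; Tris pH 7.6, MgCl2, DTT, vanadate; beads in EDTA buffer; AlphaScreen.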

For experiment [9], the target named is Cytochrome P450 3A4 (Homo sapiens) (UniProt P08684). As to the kind of experiment: qHTS Assay for Activators of Cytochrome P450 3A4 (AID 885). Note: nearly all actives have a fitted effect of over 65% in size. As to conditions: recombinant CYP3A4, Luciferin-PPXE luminescence, 60 min; series mostly up to 57.1 µM. The method, boiled down:
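Activators are scored by enhanced luminescence from CYP3A4 conversion of luciferin-PPXE (25uM, equal to KM) to luciferin, after 60 min at RT with an NADPH-regenerating system.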
For orientation: In qHTS, concentration-response curves come from the screen itself.

Experiment [10] addresses Cytochrome P450 2D6 (Homo sapiens) (UniProt P10635). Kind of experiment: qHTS Assay for Inhibitors and Substrates of Cytochrome P450 2D6 (AID 891). Note: potency is the fitted concentration of half-maximal effect; nearly all actives have a fitted effect of over 60% in size. As to conditions: recombinant CYP2D6, luciferin-ME EGE luminescence; series mostly up to 57.1 µM. The method, boiled down:
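Luminescent read-out of luciferin formed by 5 nM human CYP2D6 demethylating 30 uM Luciferin-ME EGE (Km level) over 60 min at room temperature after NADPH regeneration addition. Data normalized to full inhibition by 1.43 uM quinidine.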

Experiment [11] addresses Dual specificity protein kinase CLK4 (Homo sapiens) (UniProt Q9HAZ1). Kind of experiment: qHTS Assay for Inhibitors of CDC-like Kinase 4 (Kinase-Glo Assay) (AID 1770). Note: nearly all actives have a fitted effect of over 65% in size. Note: potency is the fitted concentration of half-maximal effect. To be noted: recombinant Clk4, Kinase-Glo ATP depletion luminescence; series mostly up to 66.7 µM. The method, boiled down:
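Recombinant human Clk4 (25 nM) phosphorylated RS repeat peptide (100 uM) with 1 uM ATP in Tris pH 7.5/MgCl2/EGTA/DTT/Triton buffer for 4.5 h at room temperature. Residual ATP was quantified by Kinase-Glo luciferase luminescence.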

The target is the same in experiment [12]. As to the kind of experiment: qHTS Assay for Inhibitors of CDC-like Kinase 4 (ADP-Glo Assay) (AID 1771). Note: nearly all actives have a fitted effect of over 70% in size. Note: potency is the fitted concentration of half-maximal effect. As to conditions: recombinant CLK4, ADP-Glo luminescence; series mostly up to 80 µM. The method, boiled down: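 25 nM Clk4, 100 uM RS peptide, 1 uM ATP (final); 2 mM MgCl2, 0.5 mM EGTA, 2.5 mM DTT, 0.01% Triton X-100; 1 hr RT. ADP-Glo readout: ATP depletion 45 min, conversion/luciferase 30 min, luminescence.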

Experiment [13] concerns the target Ubiquitin carboxyl-terminal hydrolase 1 (Homo sapiens) (UniProt O94782). Kind of experiment: Inhibitors of USP1/UAF1: Pilot qHTS (AID 504865).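 Note: rhodamine fluorescence freed from ubiquitin-rhodamine substrate followed over time; top concentration of the series differs between compounds; % is set by controls: 0 for no effect and ±100 for the full control effect; nearly all actives have a fitted effect of over 35% in size.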 To be noted: purified USP1/UAF1, Ub-rhodamine cleavage fluorescence; series mostly up to 54.9 µM. An outline of the steps: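 USP1/UAF1 complex (1nM) preincubated with compound 15 min at room temperature, then Ub-Rho substrate (150nM final) added. Fluorescence read kinetically at 480/540 nm, 6 reads every 60 seconds. Buffer: 50mM HEPES pH 7.8, 0.5mM EDTA, 0.1 mg/ml BSA, 1mM TCEP, 0.01% Tween-20.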

Experiment [14] is described as follows: Primary qHTS for small molecule stabilizers of the endoplasmic reticulum resident proteome: Secreted ER Calcium Modulated Protein (SERCaMP) assay (AID 1508630). Note: % is set by controls: 0 for no effect and ±100 for the full control effect. As to conditions: SH-SY5Y GLuc-SERCaMP (Gaussia luciferase released on ER calcium loss) secretion, thapsigargin, luminescence; series mostly up to 38.4 µM. The method, boiled down: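 The SH-SY5Y reporter protocol was run at 3 concentrations up to 38.3 uM (primary) or 11 concentrations (follow-up): 16 h compound, 100 nM thapsigargin for 4 h, then extracellular luciferase luminescence.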

In experiment [15] the target is 3',5'-cyclic-AMP phosphodiesterase 4B (Homo sapiens) (UniProt Q07343). As to the kind of experiment: qHTS Assay for Inhibitors of PDE-IV (AID 607; active = well fitted activation curve with a large enough effect in the main read-out, with a control signal flat, not every such curve was filed as active; note: % of control where 0% means no effect). As to conditions: HEK293 ACTOne CNG channel cells, membrane potential fluorescence; series mostly up to 22.9 µM. An outline of the steps:
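The readout is membrane depolarisation from a cAMP-sensing CNG channel, detected with a potential dye at ex 535/em 590. Cells were HEK293-derived (endogenous PDE-IV) at 1000 cells/well, titrated up to 22.9 uM final.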

Experiment [16] concerns the target Dual specificity protein kinase CLK4 (Homo sapiens) (UniProt Q9HAZ1). As to the kind of experiment: qHTS Assay for Inhibitors of CDC-like Kinase 4 (ADP-FP Assay) (AID 1795). Note: % is set by controls: 0 for no effect and ±100 for the full control effect; nearly all actives have a fitted effect of over 60% in size. To be noted: Transcreener ADP fluorescence polarization; series mostly up to 50 µM. An outline of the steps:
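Recombinant human Clk4 (6.25 nM) phosphorylated RS repeat peptide (100 uM) with 1 uM ATP in Tris pH 7.5/MgCl2/EGTA/DTT/Triton buffer for one hour. ADP was quantified by Transcreener competitive fluorescence polarization against an ADP calibration curve.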

Experiment [17] concerns the target Cytochrome P450 3A4 (Homo sapiens) (UniProt P08684). As to the kind of experiment: qHTS Assay for Inhibitors and Substrates of Cytochrome P450 3A4 (AID 884). Note: potency is the fitted concentration of half-maximal effect; nearly all actives have a fitted effect of over 50% in size. As to conditions: recombinant CYP3A4, Luciferin-PPXE luminescence; series mostly up to 57.1 µM. An outline of the steps:
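Luminescent readout of luciferin produced by CYP3A4 (20 nM) dealkylation of Luciferin-PPXE, 25 uM (its KM). NADPH-driven reaction ran 60 min at RT after 10 min compound preincubation; data scaled to 57 uM ketoconazole as 100% inhibition.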

Chain of Glucocorticoid receptor (Homo sapiens) (P04150 whole entry, looked up): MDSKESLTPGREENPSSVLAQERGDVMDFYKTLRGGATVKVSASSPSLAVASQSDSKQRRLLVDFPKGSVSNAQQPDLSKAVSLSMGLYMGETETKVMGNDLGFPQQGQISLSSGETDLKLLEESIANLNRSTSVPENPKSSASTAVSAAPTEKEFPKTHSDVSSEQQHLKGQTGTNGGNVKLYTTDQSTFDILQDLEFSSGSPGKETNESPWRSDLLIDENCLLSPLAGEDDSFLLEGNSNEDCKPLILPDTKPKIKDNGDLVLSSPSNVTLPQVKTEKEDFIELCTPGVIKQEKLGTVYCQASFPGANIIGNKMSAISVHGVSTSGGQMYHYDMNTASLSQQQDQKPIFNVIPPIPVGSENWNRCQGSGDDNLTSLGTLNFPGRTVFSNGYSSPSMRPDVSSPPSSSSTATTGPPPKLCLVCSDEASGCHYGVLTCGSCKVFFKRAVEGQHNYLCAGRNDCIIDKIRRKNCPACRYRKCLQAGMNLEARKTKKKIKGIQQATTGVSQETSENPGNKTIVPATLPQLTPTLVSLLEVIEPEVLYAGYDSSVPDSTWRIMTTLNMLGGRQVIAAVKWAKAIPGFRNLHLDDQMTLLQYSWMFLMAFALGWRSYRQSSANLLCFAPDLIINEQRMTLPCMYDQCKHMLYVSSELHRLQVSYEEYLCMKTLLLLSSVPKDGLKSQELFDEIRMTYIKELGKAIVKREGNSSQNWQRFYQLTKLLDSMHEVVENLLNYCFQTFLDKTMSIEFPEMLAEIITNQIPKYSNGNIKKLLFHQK
Chain of Dual specificity protein kinase CLK4 (Homo sapiens) (Q9HAZ1 whole entry, looked up): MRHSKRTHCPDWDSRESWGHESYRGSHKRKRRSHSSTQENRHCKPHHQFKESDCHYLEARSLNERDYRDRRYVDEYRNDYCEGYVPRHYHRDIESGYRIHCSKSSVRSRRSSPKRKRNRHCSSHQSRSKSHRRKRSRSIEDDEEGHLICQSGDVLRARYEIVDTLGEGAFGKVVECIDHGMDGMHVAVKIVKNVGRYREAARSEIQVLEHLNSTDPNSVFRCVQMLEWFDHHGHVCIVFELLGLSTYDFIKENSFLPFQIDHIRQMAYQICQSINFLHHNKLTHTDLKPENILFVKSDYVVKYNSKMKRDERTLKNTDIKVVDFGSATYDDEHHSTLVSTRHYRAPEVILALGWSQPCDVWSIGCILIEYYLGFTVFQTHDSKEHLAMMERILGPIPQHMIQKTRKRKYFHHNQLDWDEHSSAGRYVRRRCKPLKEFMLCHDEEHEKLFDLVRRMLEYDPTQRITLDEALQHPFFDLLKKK
Chain of Cytochrome P450 1A2 (Homo sapiens) (P05177 whole entry, looked up): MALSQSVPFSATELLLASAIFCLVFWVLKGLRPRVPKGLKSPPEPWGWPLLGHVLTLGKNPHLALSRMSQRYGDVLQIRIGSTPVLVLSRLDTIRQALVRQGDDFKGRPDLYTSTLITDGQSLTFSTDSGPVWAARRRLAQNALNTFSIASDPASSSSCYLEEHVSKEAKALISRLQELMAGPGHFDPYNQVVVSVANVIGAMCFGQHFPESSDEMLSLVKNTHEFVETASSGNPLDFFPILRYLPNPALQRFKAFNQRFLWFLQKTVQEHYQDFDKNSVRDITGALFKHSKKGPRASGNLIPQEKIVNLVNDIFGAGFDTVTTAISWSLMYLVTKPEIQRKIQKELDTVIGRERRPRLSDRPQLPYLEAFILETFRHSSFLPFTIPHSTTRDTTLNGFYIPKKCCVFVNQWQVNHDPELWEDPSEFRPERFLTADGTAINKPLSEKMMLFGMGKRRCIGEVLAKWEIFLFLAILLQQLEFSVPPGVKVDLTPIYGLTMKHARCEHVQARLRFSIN
Chain of Ubiquitin carboxyl-terminal hydrolase 1 (Homo sapiens) (O94782 whole entry, looked up): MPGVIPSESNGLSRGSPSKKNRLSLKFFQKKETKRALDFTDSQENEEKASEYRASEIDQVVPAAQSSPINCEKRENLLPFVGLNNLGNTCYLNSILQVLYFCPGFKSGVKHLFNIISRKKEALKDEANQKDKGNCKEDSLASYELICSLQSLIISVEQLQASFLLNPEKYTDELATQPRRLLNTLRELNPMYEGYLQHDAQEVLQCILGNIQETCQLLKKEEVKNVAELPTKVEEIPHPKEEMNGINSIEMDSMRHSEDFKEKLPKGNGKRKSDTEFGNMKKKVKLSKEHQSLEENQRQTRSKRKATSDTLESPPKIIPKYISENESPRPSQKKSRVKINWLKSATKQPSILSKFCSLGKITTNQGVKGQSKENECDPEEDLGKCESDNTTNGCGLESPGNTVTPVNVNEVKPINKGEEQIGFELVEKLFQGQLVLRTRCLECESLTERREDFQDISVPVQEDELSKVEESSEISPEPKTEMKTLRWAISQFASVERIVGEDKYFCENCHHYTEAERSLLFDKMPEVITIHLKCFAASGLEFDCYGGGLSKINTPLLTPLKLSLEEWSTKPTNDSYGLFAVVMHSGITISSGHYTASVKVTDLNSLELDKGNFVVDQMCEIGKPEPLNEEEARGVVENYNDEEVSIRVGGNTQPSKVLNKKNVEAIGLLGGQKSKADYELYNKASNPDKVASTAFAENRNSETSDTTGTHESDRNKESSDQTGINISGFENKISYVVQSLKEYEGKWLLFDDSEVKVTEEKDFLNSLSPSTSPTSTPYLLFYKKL
Chain of Cytochrome P450 3A4 (Homo sapiens) (P08684 whole entry, looked up): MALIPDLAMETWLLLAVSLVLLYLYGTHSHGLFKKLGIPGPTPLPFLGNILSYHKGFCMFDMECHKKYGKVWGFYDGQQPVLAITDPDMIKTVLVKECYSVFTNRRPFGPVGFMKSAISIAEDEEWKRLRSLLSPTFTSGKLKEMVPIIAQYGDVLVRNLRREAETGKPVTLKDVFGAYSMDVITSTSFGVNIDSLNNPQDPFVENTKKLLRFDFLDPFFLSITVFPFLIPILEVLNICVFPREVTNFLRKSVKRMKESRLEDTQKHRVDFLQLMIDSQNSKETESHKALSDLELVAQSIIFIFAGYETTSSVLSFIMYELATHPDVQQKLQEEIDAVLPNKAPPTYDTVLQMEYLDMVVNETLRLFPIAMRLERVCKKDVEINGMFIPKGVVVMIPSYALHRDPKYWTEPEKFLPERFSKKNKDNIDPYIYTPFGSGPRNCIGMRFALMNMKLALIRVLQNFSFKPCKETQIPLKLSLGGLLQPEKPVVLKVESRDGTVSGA
Chain of 3',5'-cyclic-AMP phosphodiesterase 4B (Homo sapiens) (Q07343 whole entry, looked up): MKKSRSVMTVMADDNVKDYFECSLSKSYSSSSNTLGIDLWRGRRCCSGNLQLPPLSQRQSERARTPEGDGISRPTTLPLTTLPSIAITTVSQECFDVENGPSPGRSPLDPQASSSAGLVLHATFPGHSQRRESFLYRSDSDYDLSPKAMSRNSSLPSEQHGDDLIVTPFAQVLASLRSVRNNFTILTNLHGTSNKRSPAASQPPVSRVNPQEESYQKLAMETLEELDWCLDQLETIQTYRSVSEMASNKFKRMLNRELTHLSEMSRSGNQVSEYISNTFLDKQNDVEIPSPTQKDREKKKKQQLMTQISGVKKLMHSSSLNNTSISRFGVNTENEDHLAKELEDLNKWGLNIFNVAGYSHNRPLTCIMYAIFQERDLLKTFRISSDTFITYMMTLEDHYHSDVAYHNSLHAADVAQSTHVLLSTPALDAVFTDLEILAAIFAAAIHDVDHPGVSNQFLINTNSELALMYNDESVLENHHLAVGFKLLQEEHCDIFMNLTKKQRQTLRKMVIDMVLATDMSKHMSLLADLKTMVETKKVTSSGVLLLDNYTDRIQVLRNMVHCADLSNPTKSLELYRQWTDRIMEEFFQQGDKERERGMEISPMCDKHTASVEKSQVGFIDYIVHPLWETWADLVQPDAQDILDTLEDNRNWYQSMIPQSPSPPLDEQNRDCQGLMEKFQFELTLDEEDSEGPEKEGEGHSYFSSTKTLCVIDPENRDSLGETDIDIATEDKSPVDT
Chain of Lysosomal acid glucosylceramidase (Homo sapiens) (P04062 whole entry, looked up): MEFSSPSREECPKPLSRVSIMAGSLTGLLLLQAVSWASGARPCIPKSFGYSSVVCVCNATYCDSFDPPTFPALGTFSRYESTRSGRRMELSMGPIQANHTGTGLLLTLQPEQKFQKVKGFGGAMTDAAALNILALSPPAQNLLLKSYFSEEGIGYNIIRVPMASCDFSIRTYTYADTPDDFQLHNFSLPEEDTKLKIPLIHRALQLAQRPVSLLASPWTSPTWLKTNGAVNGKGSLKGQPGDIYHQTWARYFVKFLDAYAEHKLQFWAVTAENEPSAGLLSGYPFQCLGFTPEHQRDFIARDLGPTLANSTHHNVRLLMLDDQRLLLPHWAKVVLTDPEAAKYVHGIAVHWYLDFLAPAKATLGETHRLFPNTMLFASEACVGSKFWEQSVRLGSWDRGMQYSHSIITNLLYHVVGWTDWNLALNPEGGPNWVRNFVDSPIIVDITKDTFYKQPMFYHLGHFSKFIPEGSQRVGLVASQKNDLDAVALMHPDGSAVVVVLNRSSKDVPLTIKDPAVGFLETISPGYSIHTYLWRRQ
Chain of Cytochrome P450 2D6 (Homo sapiens) (P10635 whole entry, looked up): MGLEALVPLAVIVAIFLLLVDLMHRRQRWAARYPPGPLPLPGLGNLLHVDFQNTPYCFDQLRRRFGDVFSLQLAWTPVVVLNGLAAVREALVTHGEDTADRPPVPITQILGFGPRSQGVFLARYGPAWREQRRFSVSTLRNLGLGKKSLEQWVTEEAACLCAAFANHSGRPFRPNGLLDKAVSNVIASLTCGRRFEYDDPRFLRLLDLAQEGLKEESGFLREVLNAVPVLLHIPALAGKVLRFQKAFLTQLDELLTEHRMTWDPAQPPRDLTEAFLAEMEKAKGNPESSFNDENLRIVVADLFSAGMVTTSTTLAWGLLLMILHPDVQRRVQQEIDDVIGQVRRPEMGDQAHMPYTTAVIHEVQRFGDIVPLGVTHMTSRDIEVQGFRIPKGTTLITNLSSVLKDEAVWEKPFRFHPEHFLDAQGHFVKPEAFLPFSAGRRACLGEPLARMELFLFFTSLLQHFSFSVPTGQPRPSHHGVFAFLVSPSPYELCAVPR

Regarding `CCNc1ncc2nc(-c3cn(C)c4ccccc34)c(=O)n(CCC#N)c2n1`, the Potency in experiment [1] was above 11.4 µM; in experiment [3], 5.01 µM (active); in [6], above 9.22 µM; in [7], above 46 µM; in experiment [10], 3.98 µM (active). For the same molecule, the figures for the activity change, negative = inhibition in experiment [2] and in [4] were -22.2% and -4.28%, respectively. In addition, in experiment [5], the activity, negative = inhibition was -12.7%. The Potency entry in experiment [8], in [9], in experiment [11], in experiment [12] and in experiment [13] was “inactive” in each case. Besides, the outcome in experiment [14] was inactive.
For `FC(F)(F)c1ccccc1-c1nccc(-n2ccnc2)n1`, the Potency in experiment [1] was above 11.4 µM; in experiment [6], above 46 µM; in experiment [7], above 46 µM; in [11], 15.8 µM (active); in experiment [12], 25.1 µM (active). The activity change, negative = inhibition in [2] was -7.77%; in experiment [4], 2.35%. Also, in [5], the activity, negative = inhibition was 0.859%. Further, the Potency result in experiment [8] and in experiment [13] was “inactive” in each case. In addition, the outcome in [14] was inactive.
Take `Cc1cnc(CNc2cc(-c3ccc(N(C)C)cc3)ncn2)cn1`: the Potency in experiment [1] is above 11.4 µM; in experiment [6], above 46 µM; in [7], above 46 µM; in [11], 5.01 µM (active); in [12], 5.01 µM (active). Moreover, the activity change, negative = inhibition was -9.61% in experiment [2] and 11.3% in experiment [4]. In addition, in experiment [5], the activity, negative = inhibition was -5.54%. Also, the Potency result in experiment [8], in [15] and in experiment [13] was “inactive” in each case. Moreover, the result in [14] was inactive.
Take `O=c1c(-c2ccccc2)nc2cnc(N3CCOCC3)nc2n1Cc1cccs1`: the Potency was above 11.4 µM in experiment [1], 2.51 µM (active) in experiment [3], above 9.22 µM in experiment [6] and above 46 µM in experiment [7]. The activity change, negative = inhibition in [2] is 20.9%; in experiment [4] it was 14.9%. For the same molecule, the activity, negative = inhibition in experiment [5] was 20.6%. Further, the Potency entry in experiment [8], in experiment [15], in [11], in [16] and in [13] was “inactive” each time. Further, the outcome in experiment [14] was inactive.
On to `COc1ccc(-n2c(=O)c(CCc3ccccc3)nc3cnc(N4CCOCC4)nc32)cc1`, for which the activity change, negative = inhibition is -17% in experiment [2] and -7.5% in experiment [4]. Besides, the Potency in experiment [3] is 15.8 µM (active); in [6], above 9.22 µM; in experiment [7] it was above 46 µM. Moreover, the activity, negative = inhibition in [5] was -13.2%. The Potency result in experiment [8], in [15], in [9], in experiment [11], in experiment [12] and in experiment [13] was “inactive” each time. For the same molecule, the outcome in [14] was inactive.
`NC(=O)c1ccccc1-c1nc(-n2ccnc2)c2ccccc2n1`: the Potency in experiment [1] was above 11.4 µM; in experiment [3], 2.51 µM (active); in experiment [6], above 46 µM; in experiment [7], above 46 µM; in experiment [17] it was 3.98 µM (active). Further, the activity change, negative = inhibition in [2] was 11.1%; in experiment [4], -3.23%. In addition, the activity, negative = inhibition in experiment [5] was -1.41%. For the same molecule, the Potency result in experiment [8], in experiment [15], in experiment [9], in experiment [11], in experiment [16] and in [13] was “inactive” throughout. Moreover, in experiment [14], the result was inactive.
